Results on 18 compounds are retold here after PubChem BioAssay (EPA / NIEHS).

A short description of test [1]: ACEA_AR_agonist_AUC_viability: ACEA Biosciences xCELLigence Real-Time Cell Analysis on Androgen Receptor Agonism for Viability (AID 2283775).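 On AC50: viability read 80 hours after compound addition.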 The gist of the method:
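22Rv1 cells; impedance growth kinetics; 8-pt 1:4 dilutions from 100 uM top final, ≤0.5% DMSO; n = 2; 80 h read; AUC viability, loss-of-signal vs DMSO.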

Test [2] is described as follows: ACEA_AR_antagonist_AUC_viability: ACEA Biosciences xCELLigence Real-Time Cell Analysis on Androgen Receptor Antagonism for Viability (AID 2283776).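 Further: 22Rv1 human prostate cancer cells growing on impedance electrode plates; area under impedance growth curve at 80 h after dosing as viability; hits lower the growth signal relative to DMSO meaning cytotoxicity.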 The gist of the method: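 Viability endpoint from label-free cell-index monitoring: 22Rv1 cultures treated with an eight-point 1:4 dilution series starting at 100 uM final, AUC at 80 h fitted against DMSO.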
Another test deals with AR (gene 367) (UniProt P10275). Kind of test: ACEA_AR_antagonist_80hr: ACEA Biosciences xCELLigence Real-Time Cell Analysis on Androgen Receptor Antagonism for Proliferation (AID 2283787).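 Further: 22Rv1 human prostate cancer cells with growth followed by electrical impedance; hits lower the impedance growth signal relative to DMSO.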 In a few lines:
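Impedance-based real-time growth of 22Rv1 prostate cells, read 80 h after dosing. Eight concentrations, 1:4 series, top 100 uM final (0.5% DMSO), n = 2; signal decrease scored against DMSO.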

The nature of test [3]: ACEA_ER_AUC_viability: ACEA Biosciences xCELLigence Real-Time Cell Analysis on Estrogen Receptor Agonism for Viability (AID 2283782).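 Further: hit means loss of impedance signal meaning reduced cell growth or viability.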 In a few lines: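 Viability endpoint: reduced impedance area under the curve relative to DMSO, recorded by real-time electrode sensing over ~80 h of continuous exposure. Duplicate plates of T47D in hormone-depleted medium; eight concentrations, 1:4 dilutions, 100 uM maximum.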

The structures appear in SMILES notation. Records with an inconclusive call do not appear. The source made the active and inactive calls. How the source made its calls: active means hit-call score of the fitted dose curve at least 0.9, where 1 is the maximum; inconclusive means response in the unintended direction; inactive means score below 0.9.

Chain of AR (gene 367) (P10275 whole entry, looked up): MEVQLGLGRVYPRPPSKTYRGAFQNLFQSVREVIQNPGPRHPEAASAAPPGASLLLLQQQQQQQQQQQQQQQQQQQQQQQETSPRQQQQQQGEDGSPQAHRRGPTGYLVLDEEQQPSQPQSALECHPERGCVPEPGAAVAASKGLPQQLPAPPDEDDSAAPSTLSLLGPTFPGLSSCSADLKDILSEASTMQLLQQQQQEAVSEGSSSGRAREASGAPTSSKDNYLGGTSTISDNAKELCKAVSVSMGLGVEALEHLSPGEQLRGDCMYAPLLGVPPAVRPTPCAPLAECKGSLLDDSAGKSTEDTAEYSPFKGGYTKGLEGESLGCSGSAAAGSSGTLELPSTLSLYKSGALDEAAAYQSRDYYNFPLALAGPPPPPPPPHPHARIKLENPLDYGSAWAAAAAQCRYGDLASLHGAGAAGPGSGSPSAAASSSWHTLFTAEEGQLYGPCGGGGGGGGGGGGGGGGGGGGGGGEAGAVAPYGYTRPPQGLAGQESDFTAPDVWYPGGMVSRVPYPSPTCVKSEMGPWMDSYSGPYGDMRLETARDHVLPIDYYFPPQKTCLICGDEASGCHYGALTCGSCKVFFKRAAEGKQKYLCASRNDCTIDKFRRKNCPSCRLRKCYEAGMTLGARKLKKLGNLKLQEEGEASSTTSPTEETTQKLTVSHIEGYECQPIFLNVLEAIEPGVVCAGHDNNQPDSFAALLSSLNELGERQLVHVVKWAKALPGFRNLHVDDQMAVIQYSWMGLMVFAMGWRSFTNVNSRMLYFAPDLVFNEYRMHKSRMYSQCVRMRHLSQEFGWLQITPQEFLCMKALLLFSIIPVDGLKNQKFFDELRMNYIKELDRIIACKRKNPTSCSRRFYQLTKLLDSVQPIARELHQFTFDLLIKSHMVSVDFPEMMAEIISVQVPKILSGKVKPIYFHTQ

For the compound `O=C(O)[C@H](O)[C@@H](O)C(=O)O`, the compound was called inactive in test [1] and in test [2].

For orientation: AC50 means the concentration at which the activity in the assay is half-maximal. Take `CC(C)c1nnc2ccc(-c3ocnc3-c3cc(F)ccc3F)cn12`: the AC50 in test [1] was 66.8 µM (active).

In the case of `CCCCCCCCCCCCCCO`, in test [1], the half-maximal activity concentration (AC50) was 50 µM (active).

As for `CCCCC(CC)C(=O)OCCOCCOCCOC(=O)C(CC)CCCC` (stereo not drawn), the results for the AC50 (in test [1]; in test [2]; with AR (gene 367)) were 50 µM (active), 50 µM (active) and 65.8 µM (active), respectively.

For the compound `CCCc1ccccc1`, the outcome in test [1] and in test [3] was inactive.

With `O=C(NO)C1(NS(=O)(=O)c2ccc(Oc3ccc(F)cc3)cc2)CCOCC1`, the AC50 in test [1] is 38.5 µM (active); in test [2] it was 50 µM (active).

For `CCCOc1ccc(S(=O)(=O)N2CCN(CC)CC2)cc1-c1nc2c(CC)n(Cc3ccccn3)nc2c(=O)[nH]1`, the call in test [1] was inactive.

In the case of `CNC(C)=O`, the compound was called inactive in test [1].

On to `OCC(CO)(CO)CO`, for which the compound was called inactive in test [1].

Consider `CCCCCCCCCCCCCCCCOS(=O)(=O)O`, for which the AC50 in test [1] was 38.3 µM (active); in test [2] it was 43.8 µM (active); with AR (gene 367), 46.2 µM (active). Also, the compound was called inactive in test [3].

Consider `Cc1nccn1-c1ccc(Sc2cccc(C3(C(N)=O)CCOCC3)c2)cc1`, for which, in test [1], the AC50 was 25.5 µM (active).

Consider `c1ccc2ncccc2c1`, for which the compound was classed as inactive in test [1].

As for `OC(Cn1cncn1)(Cn1cncn1)c1ccc(F)cc1F`, the compound was classed as inactive in test [1].

Consider `O=C(O)CO`, for which, in test [1], the result was inactive.

Take `CCn1nc(C)c2c1C(=O)NCC(c1ccc(O)cc1)=N2`: the AC50 in test [1] is 25.8 µM (active).

Regarding `NC(=O)N(O)[C@@H]1COc2cc(OCc3ccccc3)ccc21`, in test [1], the call was inactive.

In the case of `O=C(O)c1ccc2c(c1)nc(C(=O)NC1CCN(C3CC3)CC1)n2Cc1cc(-c2ccc(Cl)s2)on1`, the AC50 in test [1] is 18.6 µM (active); in test [2], 15.8 µM (active). In addition, the compound was classed as inactive in test [3].

In the case of `CCCCCCCC/C=C\CCCCCCCC(=O)OC[C@@H](O)[C@H]1OC[C@H](O)[C@H]1O`, the outcome in test [1] was inactive.
